Several values for one entry are separate records, joined by “and”; a condition that tells them apart may be missing. Equal values may be shown once. Results filed as inconclusive are left out. Activity calls are given as the source filed them. Unless noted, the call rests on the fitted dose curve; in most records, active means well fitted curve in the direction sought with a large enough effect; inconclusive means small, poorly fitted or top-dose-only effect, or another doubt; inactive means no such curve, though single readings can be large; an effect the other way counts as inactive or inconclusive. Bridge positions count the residues as written; N and C are the ends. Square brackets hold non-standard residues; d marks the D form. Peptide text beside a SMILES is read from it. * marks the point of attachment. Octanoyl(6-Me) = CCC(C)CCCCC(=O)*; Dab = NCC[CH](N)C(=O)O
Tests used:
[1] = Cell Viability - BJ (AID 421; calls by dose curve;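 further: potency means the concentration at half of the fitted maximal effect; cells exposed to compound for 40 hours at 37 °C before readout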); conditions: BJ fibroblast viability, qHTS
Procedure, shortened: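 Normal human BJ foreskin fibroblasts, 1500/well in complete medium, treated 40 hr at 37 °C. Cellular ATP by CellTiter-Glo luminescence; normalized to DMSO and 100 uM tamoxifen, AC50 from Hill fit.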

[2] = Cell Viability - MRC5 (AID 434; calls by dose curve;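 further: potency means the concentration at half of the fitted maximal effect; potency reflects cytotoxicity seen as loss of intracellular ATP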); conditions: MRC5 lung fibroblast viability, qHTS
Procedure, shortened: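 ATP luminescence read-out (CellTiter-Glo, 20 min RT) after 40 hr, 37 °C compound exposure of 1500 MRC5 cells/well. Data normalized to DMSO (basal) and 100 uM tamoxifen (100% inhibition); AC50 from standard Hill equation.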

[3] = Cell Viability - SK-N-SH (AID 435; calls by dose curve;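 further: potency means the concentration at half of the fitted maximal effect; compound exposure lasted 40 h at 37 °C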); conditions: SK-N-SH neuroblastoma cell viability qHTS
Procedure, shortened: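 SK-N-SH human neuroblastoma cells (1500/well) were exposed to compounds in complete medium for 40 h at 37 °C, and intracellular ATP was then measured by CellTiter-Glo luminescence. AC50 was taken from Hill fits, normalized to DMSO and 100 uM tamoxifen.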

[4] = Cell Viability - NIH 3T3 (AID 541); conditions: NIH 3T3 cell viability, qHTS; activity change, negative = cytotoxicity: at 92.2 µM (top of the series);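 further: plate controls were DMSO alone for no effect and tamoxifen positive control for full effect; nearly all actives have a fitted effect of over 25% in size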
Procedure, shortened: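 Intracellular ATP (CellTiter-Glo luminescence, 20 min at room temperature) measured after 40 hr compound exposure at 37 °C of 1000 NIH 3T3 mouse fibroblasts/well in complete medium; AC50 derived by Hill-equation modelling of qHTS concentration-response curves.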

[5] = Cell Viability - HUV-EC-C (AID 542); conditions: HUV-EC-C endothelial cell viability, qHTS; series mostly up to 92.2 µM; further: on the % scale 0 is the no-effect control and ±100 the full control effect; nearly all actives have a fitted effect of over 35% in size
Procedure, shortened: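 CellTiter-Glo luminescence measured ATP loss in HUV-EC-C cells (1000/well) after 40 hr compound exposure at 37 °C, in complete culture medium. Concentration-response data were Hill-fitted to give AC50.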

[6] = Cell Viability - Mesenchymal (AID 546); conditions: mesenchymal cells viability, qHTS; activity change, negative = cytotoxicity: at 91.7 µM (top of the series);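 further: cells exposed to compound for 40 hours before reading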
Procedure, shortened: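 Human renal mesenchymal cells (glomerulus-derived), 1000 cells/well, 5 hr 37 °C pre-incubation; compound 40 hr, 37 °C; CellTiter-Glo, 20 min RT; luminescence; AC50 via Hill equation.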

[7] = Cellular Toxicity (caspase-3) HepG2 (AID 654); conditions: HepG2 caspase-3 activation, luminescence, 0% = DMSO only, 100% = tamoxifen; series mostly up to 92.2 µM;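 further: cells exposed to compound for 16 hours before reading; 0% = DMSO alone and 100% = caspase signal from 100 µM tamoxifen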
Procedure, shortened: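 Caspase 3/7 activation is measured as a luminescence increase (aminoluciferin substrate) after 16 h compound exposure of human hepatocarcinoma HepG2 cells. AC50 values are Hill fits, scaled between DMSO baseline and 100 uM tamoxifen stimulation.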

[8] = Cellular Toxicity (caspase-3) HUV-EC-C (AID 656); conditions: HUV-EC-C cells, caspase-3 activation (apoptosis), vehicle = 0, 100 µM tamoxifen = 100%; series mostly up to 92.2 µM
Procedure, shortened: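 HUV-EC-C endothelial cells, 1000/well, were pre-incubated 5 hr at 37°C, then exposed to compounds for 16 hr at 37°C. Caspase-Glo 3/7 luminescence was read after 20 min at room temperature. AC50 came from Hill fits, normalized to DMSO and 100 uM tamoxifen.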

[9] = Cellular Toxicity (caspase-3) SHSY5Y (AID 657); conditions: SH-SY5Y caspase-3 activation, DMSO zero, 10 µM staurosporine = 100%; series mostly up to 91.7 µM
Procedure, shortened: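 SH-SY5Y human neuroblastoma cells (1500/well) were treated with compounds for 16 h at 37 °C, then Caspase-Glo 3/7 luminescence was read after 1 h at room temperature. Data normalized to DMSO and 10 uM staurosporine; AC50 from Hill fits.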

[10] = qHTS Assay for Identification of Small Molecule Inducers of Hypoxia Response (AID 2120; active means well fitted curve in the direction sought with a large enough effect in the signal ratio, with a control signal flat, not every such curve was filed as active; the % refers to the signal ratio; further: 0% is about no effect); conditions: hypoxia response reporter cells, beta-lactamase ratio readout; series mostly up to 104 µM
Procedure, shortened: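 Reporter induction read as the CCF4 blue/green (460nm/530nm) emission ratio after 2.5 h dye loading at room temperature. ME-180 HRE-beta-lactamase cells received titrated compounds for 17 h at 37 degrees Celsius; AC50 values derived.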

[11] = target: Peroxisome proliferator-activated receptor gamma (Homo sapiens) (UniProt P37231); experiment: qHTS assay for small molecule agonists of peroxisome proliferator-activated receptor gamma signaling (AID 588536; active means well fitted curve in the direction sought with a large enough effect in the signal ratio, with a control signal flat, not every such curve was filed as active; the % refers to the signal ratio;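 further: 0% = DMSO basal wells and 100% = rosiglitazone at 2 µM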); conditions: HEK293 PPARg-UAS-bla, beta-lactamase ratio, 16 h, percent of rosiglitazone response, DMSO as zero; series mostly up to 76.7 µM
Procedure, shortened: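 Cells were plated and held 6–6.5 h at 37 C, then compounds were added as a titration series. After a further 16 h, CCF4 dye was loaded for 2 h at room temperature and emission at 460/530 nm recorded.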

[12] = target: Thyroid hormone receptor beta (Homo sapiens) (UniProt P10828); experiment: qHTS assay for small molecule agonists of thyroid hormone receptor beta signaling (AID 588545; calls by dose curve;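 further: 0% = DMSO only and 100% = 10 nM T3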); conditions: TR-UAS-bla GripTite HEK 293, beta-lactamase ratio, agonist mode, 18 h, percent of T3 response, DMSO as zero; series mostly up to 76.7 µM
Procedure, shortened: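 Beta-lactamase reporter activity under TR response element control is measured in HEK 293 cells after 18 hrs compound exposure. Signal is ratiometric CCF4 fluorescence, 460/530 nm.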

[13] = target: Thyroid hormone receptor beta (Homo sapiens) (UniProt P10828); experiment: qHTS assay for small molecule antagonists of thyroid hormone receptor beta signaling (AID 588547; active means well fitted inhibition curve with a large enough effect in the signal ratio, with a control signal flat, not every such curve was filed as active; the % refers to the signal ratio;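 further: cells stimulated with 0.4 nM T3 agonist during compound exposure; on the % scale 0 is the no-effect control and ±100 the full control effect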); conditions: TR-UAS-bla HEK293, beta-lactamase ratio, antagonist mode, 18 h
Procedure, shortened: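 TR-UAS-bla GripTite HEK293 cells in 2% charcoal/dextran FBS medium; compounds 0.59 nM to 92 uM with T3 at 0.4nM final, 18 h at 37 C. Beta-lactamase read by CCF4 fluorescence (460/530 nm); Hill fits gave IC50 and efficacy.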

[14] = target: Voltage-gated inwardly rectifying potassium channel KCNH2 (Homo sapiens) (UniProt Q12809); experiment: qHTS Assay for Small Molecule Inhibitors of the Human hERG Channel Activity (AID 588834); conditions: U2OS BacMam hERG, FluxOR thallium flux fluorescence; series mostly up to 92.2 µM;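 further: top concentration of the series differs between compounds; on the % scale 0 is the no-effect control and ±100 the full control effect; lower thallium flux fluorescence means stronger hERG block; nearly all actives have a fitted effect of over 50% in size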
Procedure, shortened: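 In hERG-transduced U2OS cells, dye-loaded for 1 hr at room temperature in dark, test compounds incubated 10 min at 37 °C before thallium stimulation. AC50 values derived by Hill modelling of concentration-response.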

[15] = target: Nuclear receptor subfamily 1 group I member 2 (Rattus norvegicus) (UniProt Q9R1A7); experiment: qHTS assay for small molecule activators of the rat pregnane X receptor (rPXR) signaling pathway (AID 651751; call rule not given here; further: 0% is about no effect); conditions: rPXR reporter cells, luciferase (One-Glo), 24 h
C2A = experiment: qHTS profiling for inhibitors of Plasmodium falciparum proliferation (AID 504749);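 further: 0% = DMSO vehicle and full inhibition = artemisinin control; nearly all actives have a fitted effect of over 60% in size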; conditions: P. falciparum in erythrocytes, SYBR Green DNA, 72 h; series mostly up to 28.7 µM
Procedure, shortened: (§1)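 Each compound contacts P. falciparum-infected red blood cells for 72 h at 37 C; lysis buffer (Tris, EDTA, saponin, Triton X, SYBR Green I) is added and fluorescence measured next morning; values normalized to controls.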

CP237 = experiment: as above; conditions: P. falciparum in erythrocytes, SYBR Green DNA, 72 h; series mostly up to 28.7 µM
Procedure, shortened: as §1

CP260 = experiment: as above; conditions: P. falciparum in erythrocytes, SYBR Green DNA, 72 h; series mostly up to 28.7 µM
Procedure, shortened: as §1

Dd2 = experiment: as above; conditions: P. falciparum in erythrocytes, SYBR Green DNA, 72 h; series mostly up to 28.7 µM
Procedure, shortened: as §1

SC27B = experiment: as above; conditions: P. falciparum in erythrocytes, SYBR Green DNA, 72 h; series mostly up to 28.7 µM
Procedure, shortened: as §1

Nuclear receptor subfamily 1 group I member 2 (Rattus norvegicus), sequence (Q9R1A7 whole entry, looked up): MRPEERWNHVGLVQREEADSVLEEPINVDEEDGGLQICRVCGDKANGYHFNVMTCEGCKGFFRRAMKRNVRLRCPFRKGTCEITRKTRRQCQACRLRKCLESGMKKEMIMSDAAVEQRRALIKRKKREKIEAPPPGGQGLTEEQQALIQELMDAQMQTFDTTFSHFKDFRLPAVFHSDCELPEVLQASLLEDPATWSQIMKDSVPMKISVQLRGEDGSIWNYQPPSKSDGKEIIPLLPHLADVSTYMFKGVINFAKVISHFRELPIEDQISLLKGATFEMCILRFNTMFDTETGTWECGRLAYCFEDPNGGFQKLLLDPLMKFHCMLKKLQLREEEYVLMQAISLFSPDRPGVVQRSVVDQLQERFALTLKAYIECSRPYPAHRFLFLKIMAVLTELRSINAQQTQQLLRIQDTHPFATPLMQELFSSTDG
Thyroid hormone receptor beta (Homo sapiens), sequence (P10828 whole entry, looked up): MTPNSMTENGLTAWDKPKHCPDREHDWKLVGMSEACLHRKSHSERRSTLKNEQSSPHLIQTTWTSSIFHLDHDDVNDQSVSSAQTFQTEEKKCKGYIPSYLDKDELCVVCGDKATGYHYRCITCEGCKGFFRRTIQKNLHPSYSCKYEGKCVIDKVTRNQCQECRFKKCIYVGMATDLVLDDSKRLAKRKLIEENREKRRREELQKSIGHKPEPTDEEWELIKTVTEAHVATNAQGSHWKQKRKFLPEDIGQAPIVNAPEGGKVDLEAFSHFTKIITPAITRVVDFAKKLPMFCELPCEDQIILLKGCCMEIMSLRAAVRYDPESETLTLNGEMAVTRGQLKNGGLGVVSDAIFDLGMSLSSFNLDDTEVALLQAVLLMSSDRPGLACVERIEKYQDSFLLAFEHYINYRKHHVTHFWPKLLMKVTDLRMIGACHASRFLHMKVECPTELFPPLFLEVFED
Voltage-gated inwardly rectifying potassium channel KCNH2 (Homo sapiens), sequence (Q12809 whole entry, looked up): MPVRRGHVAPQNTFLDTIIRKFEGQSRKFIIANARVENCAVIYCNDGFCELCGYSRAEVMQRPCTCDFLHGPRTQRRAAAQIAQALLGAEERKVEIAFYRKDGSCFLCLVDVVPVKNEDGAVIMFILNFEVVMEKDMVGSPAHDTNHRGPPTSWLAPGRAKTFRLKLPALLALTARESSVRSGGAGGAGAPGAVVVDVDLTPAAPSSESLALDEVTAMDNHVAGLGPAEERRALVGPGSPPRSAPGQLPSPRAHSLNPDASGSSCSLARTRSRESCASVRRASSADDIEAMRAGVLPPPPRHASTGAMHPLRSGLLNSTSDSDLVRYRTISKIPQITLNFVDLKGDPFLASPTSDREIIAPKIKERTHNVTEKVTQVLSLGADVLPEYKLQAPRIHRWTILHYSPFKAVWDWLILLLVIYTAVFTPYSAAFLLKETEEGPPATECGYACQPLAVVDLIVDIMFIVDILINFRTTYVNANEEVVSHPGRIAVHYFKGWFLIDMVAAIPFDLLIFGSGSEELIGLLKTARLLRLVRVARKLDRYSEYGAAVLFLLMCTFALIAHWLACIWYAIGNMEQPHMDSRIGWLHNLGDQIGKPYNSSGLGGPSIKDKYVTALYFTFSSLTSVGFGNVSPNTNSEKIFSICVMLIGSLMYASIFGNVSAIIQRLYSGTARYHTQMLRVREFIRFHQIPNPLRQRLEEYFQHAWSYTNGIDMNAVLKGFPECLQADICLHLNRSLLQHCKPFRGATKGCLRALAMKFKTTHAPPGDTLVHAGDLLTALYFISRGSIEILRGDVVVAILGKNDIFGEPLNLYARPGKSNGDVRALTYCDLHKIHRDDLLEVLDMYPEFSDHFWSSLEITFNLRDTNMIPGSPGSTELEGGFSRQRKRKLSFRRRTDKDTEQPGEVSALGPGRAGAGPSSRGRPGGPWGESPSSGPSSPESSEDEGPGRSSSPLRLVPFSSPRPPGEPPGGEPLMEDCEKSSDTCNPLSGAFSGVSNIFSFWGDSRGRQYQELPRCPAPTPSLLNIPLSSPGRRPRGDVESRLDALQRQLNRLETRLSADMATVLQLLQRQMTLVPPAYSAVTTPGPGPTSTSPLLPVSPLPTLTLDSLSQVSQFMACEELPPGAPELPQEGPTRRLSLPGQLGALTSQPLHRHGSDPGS
Peroxisome proliferator-activated receptor gamma (Homo sapiens), sequence (P37231 whole entry, looked up): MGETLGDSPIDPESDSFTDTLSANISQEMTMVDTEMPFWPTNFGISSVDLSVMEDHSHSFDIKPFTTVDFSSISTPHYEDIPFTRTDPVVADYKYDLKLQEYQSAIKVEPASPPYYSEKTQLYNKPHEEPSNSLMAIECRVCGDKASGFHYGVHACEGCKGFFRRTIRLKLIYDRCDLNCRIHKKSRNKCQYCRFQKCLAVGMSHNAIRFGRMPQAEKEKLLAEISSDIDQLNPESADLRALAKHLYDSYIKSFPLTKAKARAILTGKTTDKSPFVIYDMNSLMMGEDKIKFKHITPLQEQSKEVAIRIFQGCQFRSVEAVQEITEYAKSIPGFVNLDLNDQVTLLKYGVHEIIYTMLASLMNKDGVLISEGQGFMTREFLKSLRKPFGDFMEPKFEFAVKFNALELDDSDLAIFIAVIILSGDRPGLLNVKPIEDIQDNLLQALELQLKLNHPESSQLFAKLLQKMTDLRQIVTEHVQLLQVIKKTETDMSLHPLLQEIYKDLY

O=C(O)c1ccccc1C(c1ccc(O)cc1)c1ccc(O)cc1
inactive: Potency [1] > 92 µM | Potency [2] > 92 µM | Potency [3] > 92 µM | Potency [4] | outcome [5] | activity change, negative = cytotoxicity [6] 8.62% | outcome [7] | outcome [8] | outcome [9] | outcome [10] | outcome [11] | outcome [12] | activity change % (negative = inhibition) [13] 4.41% and 9.59% | Potency [14] | max response [15] 0.601% and -3.77%

O=NCc1ccc([N+](=O)[O-])o1
inactive: Potency (C2A) | Potency (CP237) | Potency (CP260) | Potency (Dd2) | Potency (SC27B)

O=S(=O)(O)c1ccccc1
inactive: Potency [1] > 92 µM | Potency [2] > 92 µM | Potency [3] > 92 µM | Potency [4] | outcome [5] | activity change, negative = cytotoxicity [6] 0.153% | outcome [7] | outcome [8] | outcome [9] | outcome [10] | outcome [11] | outcome [12] | Potency [14] | max response [15] 2.35%

c1ccc2scnc2c1
inactive: Potency [1] > 92 µM | Potency [2] > 92 µM | Potency [3] > 92 µM | Potency [4] | outcome [5] | activity change, negative = cytotoxicity [6] -5.46% | outcome [7] | outcome [8] | outcome [9] | outcome [10] | outcome [11] | outcome [12] | activity change % (negative = inhibition) [13] 10.2% | Potency [14] | max response [15] -1.2%

CCC(C)CCCCC(=O)NC(CCN)C(=O)NC(C(=O)NC(CCN)C(=O)NC1CCNC(=O)C(C(C)O)NC(=O)C(CCN)NC(=O)C(CCN)NC(=O)C(CC(C)C)NC(=O)C(Cc2ccccc2)NC(=O)C(CCN)NC1=O)C(C)O (centres undefined) ({Octanoyl(6-Me)}-[Dab]T[Dab][Dab][Dab]FL[Dab][Dab]T; lactam 4-C; configuration not given here)
inactive: Potency (C2A) | Potency (CP237) | Potency (CP260) | Potency (Dd2) | Potency (SC27B)
